# According to PubChem BioAssay (NCI):
# Several values for one entry are separate records, joined by “and”; a condition that tells them apart may be missing. Equal values may be shown once. About 83,000 compounds went through this panel and 20% of them were active in at least one assay; those are over-represented in the sample as a whole.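 A percent growth of 40 corresponds to 60% growth inhibition; 0 means no net growth; -100 means all cells died. Active threshold: below 10.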 Activity calls are given as the source filed them. Where a SMILES comes first, the peptide text is derived from it.
# Tested on: SR leukemia
# Test: NCI-60 one-dose screen, 48 h (100 = growth as untreated, 0 = no growth, -100 = all killed)
# Settings: 10 µM unless noted
# Description: Growth inhibition of the SR human tumor cell line is measured as a screen for anti-cancer activity. Cells are grown in 96 well plates and exposed to the test compound for 48 hours. Compounds are tested at a single concentration, which is 10^-5 M for most compounds. The reported endpoint is percent growth (GI% or GIPRCNT), where numbers from 0 - 100% represent growth inhibition, and numbers from -100% - 0 represent cell death. For example, a value of 40 represents 60% growth inhibition. A value of 0 means no net growth occurred over the course of the experiment. A value of -40 indicates 40% of cells at the beginning of the experiment died by the end of the experiment. A value of -100 means all cells are dead at the end of the experiment.
# NCI-60 Human Tumor Cell Lines Screen was performed using the standard one-dose NCI protocol, which is described in more detail at https://dtp.cancer.gov/discovery_development/nci-60/default.htm.
# Compounds with GIPRCNT values below 10 were considered active. Activity score was based on GIPRCNT using the following formula: […]
# Score is 0 for GIPRCNT values of 100 or above, 50 for GIPRCNT values of 0, and 100 for GIPRCNT values of -100.
row,SMILES,growth
1,CC1CCC(C(C)C)C(NNC(N)=O)C1 (stereo not given),100% (inactive)
2,O=CN1CCCCC1,119% (inactive)
3,O=C1C=C(Nc2ccccc2)c2ccccc2C1=O,84.5% (inactive)
4,CC(C)NC(=O)N/C=C(\C#N)C(N)=O,100% (inactive)
5,CN(C)c1ccc(/C=C\C(=O)c2ccccc2)cc1,3.11% (active) and 59.4% (inactive) and 24.9% (inactive)
6,COc1ccc(C(=O)CC(c2ccccc2)C(C#N)c2ccccc2)cc1 (stereo not given),73.8% (inactive)
7,CC(C)NCC(O)c1ccc(O)c(O)c1 (stereo not given),87.9% (inactive) and 95.3% (inactive)
8,O=C1OC(C(O)C(O)CO)C(O)=C1O (stereo not given),103% (inactive) and 107% (inactive)
9,CC(C)(O)C(=O)O,119% (inactive)
10,Nc1cc(N)c(N)cc1N,-7.21% (active)
11,ClCCOCCOc1ccc(C2CCCCC2)cc1,98.5% (inactive)
12,O=C1OC(c2ccccc2)=N/C1=C\c1ccccc1,108% (inactive)
13,CC(C)C(C)(C)c1ccc(O)cc1,97.8% (inactive)
14,O=c1[nH]cnc2c1ncn2C1OC(CO)C(O)C1O (stereo not given),106% (inactive) and 83.5% (inactive) and 88.4% (inactive)
15,CCCCOc1ccc(Nc2cc(Cl)ccc2C(=O)O)cn1,96.1% (inactive)
16,C/C(=C\c1ccccc1)c1ccccn1,99.4% (inactive)
17,N#CC(C#N)N=Nc1cc(Cl)ccc1Cl,106% (inactive)
18,Brc1ccc(SSc2ccc(Br)cc2)cc1,57.8% (inactive)
19,N#CC(C#N)N=Nc1ccc(Cl)cc1,53.7% (inactive)
20,O=C(O)CCCl,83.7% (inactive)

row,SMILES,growth
1,CN(C)CC1CCCCCC(CN(C)C)C1=O (stereo not given),5.93% (active)
2,CCOC(=O)c1c(C)cc(=O)oc1C,92% (inactive)
3,O=C1CSC2=NCCN12,98.3% (inactive) and 49.5% (inactive)
4,C#CCOC(=O)Nc1ccccc1,111% (inactive)
5,Nc1ccc2c(O)cc(S(=O)(=O)O)cc2c1,86.3% (inactive)
6,O=C(Cc1ccccc1)c1ccc(O)c(Cl)c1,10.2% (inactive)
7,Cc1ccc(S(=O)(=O)c2ccccc2)cc1,34.7% (inactive)
8,NC(Cc1ccccc1)C(=O)NC(Cc1ccccc1)C(=O)O (stereo not drawn) (H-Phe-Phe-OH; configuration not given here),97.4% (inactive) and 102% (inactive)
9,CCCCCCCCCCCCCCCCC(C(=O)O)C(O)(CC(=O)O)C(=O)O (stereo not given),90.8% (inactive) and 1.12% (active)
10,NC1CCC(C(=O)O)CC1 (stereo not given),111% (inactive) and 105% (inactive)
11,O=c1n(CC2CO2)c(=O)n(CC2CO2)c(=O)n1CC1CO1 (stereo not given),17.8% (inactive)
12,O=C(O)/C=C\C(=O)Nc1cccc2ccccc12,103% (inactive) and 70.2% (inactive)
13,CCCCOC(=O)/C=C\C(=O)NC(N)=O,-22.3% (active)
14,CN1CNC(=O)NC1,106% (inactive) and 79.6% (inactive)
15,O=C1c2c(O)ccc(O)c2C(=O)c2c(NCCNCCO)ccc(NCCNCCO)c21,-12.7% (active)
16,COc1ccc2cc1Oc1ccc(cc1)C[C@H]1c3cc(c(OC)cc3CCN1C)Oc1c(OC)c(OC)cc3c1[C@H](C2)N(C)CC3,-7.9% (active)
17,CC(=O)OCC1OC(OC(C)=O)C(OC(C)=O)C(OC(C)=O)C1OC(C)=O (stereo not given),98.1% (inactive) and 93.6% (inactive)
18,O=[N+]([O-])c1cccc(SSc2cccc([N+](=O)[O-])c2)c1,81% (inactive)
19,CCCCNc1ccc(Nc2ccccc2)cc1,62.3% (inactive)
20,CCc1cc(C)cc(O)c1,102% (inactive)
